From PubChem BioAssay
PfHsp90 set2 – growth inhibition of PfHsp90-expressing yeast, primary screen, antimalarial PfHsp90 inhibitor project, S. cerevisiae, BacTiter-Glo luminescence, single point, set 2; BacTiter-Glo ATP, 48 h; yeast lacking PDR1 and PDR3 efflux regulators; inhibition, % at 9.4 µM; 310,000 compounds, 0.32% hits;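 active means every replicate shows inhibition above about 80%, whatever the replicate mean, limit read from the data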;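 further: 0% = DMSO neutral controls and 100% = 20 µM radicicol positive controls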
tim10-1 inh – growth inhibitors of tim10-1 mutant yeast, primary screen, luminescence, uHTS; S. cerevisiae tim10-1 ts strain growth, BacTiter-Glo, 24 h; inhibition, % at 20 µM; 330,000 compounds, 2.2% hits;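 active means inhibition of at least 40%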;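 further: mutant grown at 25 °C; 0% = DMSO wells with yeast and 100% = wells holding no yeast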
tim23-1 inh – growth inhibitors of tim23-1 mutant yeast, primary screen, luminescence, uHTS; S. cerevisiae tim23-1 growth, BacTiter-Glo luminescence, 24 h; inhibition, % at 20 µM; 330,000 compounds, 1.3% hits; AID 463212, 2010;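 active means growth inhibition of the mutant yeast at or above 50%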;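 further: temperature-sensitive mutant grown at 25 °C; plate controls were DMSO-treated mutant yeast for no effect and medium wells lacking yeast for full effect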
NALP3 yeast inh – NALP3 inflammasome inhibitors in reconstituted yeast, primary screen, luminescence, uHTS. Yeast reconstituted NLRP3/ASC/caspase-1, beta-gal luminescence, 24 h. inhibition, % at 10 µM. 330,000 compounds, 0.39% hits. AID 2825, 2010;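 active means inhibition of 50% or more; inactive means inhibition below 50%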;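 further: plate controls were induced DMSO wells for no effect and uninduced yeast grown without galactose for full effect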
SKKanGAS inh – S. pyogenes SKKanGAS growth inhibitors in kanamycin, primary screen, streptokinase expression inhibitor project, SKKanGAS strain, BacTiter-Glo luminescence; 6 h; inhibition, % at 7.5 µM; 300,000 compounds, 1.3% hits;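 active means mean replicate score, as percent of positive control median, at least 50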;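 further: strain carries kanamycin resistance gene driven by streptokinase promoter and grows in 40 µg/ml kanamycin; loss of luminescence reflects streptokinase promoter inhibition or plain growth inhibition; 0% = median of DMSO wells and 100% = positive control at its reference dose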
TIM10 inh – growth inhibitors of isogenic TIM10 control yeast, primary screen, counter-screen for tim10-1 yeast inhibitor project, luminescence, uHTS. S. cerevisiae TIM10 strain growth, BacTiter-Glo luminescence, 24 h. inhibition, % at 10 µM. 330,000 compounds, 1.4% hits. AID 463195, 2010;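 active means inhibition of 40% or more at the single tested concentration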;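 further: wild-type TIM10 isogenic control strain grown at permissive 25 °C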
tim10 confirm – growth inhibitors of wild-type TIM10 yeast, confirmation, counter-screen for tim10-1 synthetic lethality project, single concentration, luminescence, S. cerevisiae; shares compounds with TIM10 inh; S. cerevisiae tim10 strain growth, BacTiter-Glo luminescence, 24 h; inhibition, % at 10 µM; 4,600 compounds, 63% hits; AID 463215, 2010;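 active means inhibition of yeast growth at or above a set limit in either of two replicates at 10 µM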;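 further: this counterscreen used the strain with wild-type TIM10; 0% = yeast with DMSO and 100% = medium wells lacking yeast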
tim23-1 confirm – tim23-1 mutant yeast growth inhibitors, confirmation, luminescence, single concentration; shares compounds with tim23-1 inh; S. cerevisiae tim23-1 growth, BacTiter-Glo luminescence, 24 h; inhibition, % at 20 µM; 4,400 compounds, 83% hits;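 active means inhibition above about 39% in either of two replicate wells at 20 µM, limit read from the data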;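 further: temperature-sensitive tim23-1 mutant grown at 25 °C; 0% = DMSO wells with yeast and 100% = medium wells without yeast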
* = called active by the depositor; ? = inconclusive; . = no result shown. Compounds with a hit are over-represented: about 4.5% of the library has one in this group of screens.

SMILES	PfHsp90 set2	tim10-1 inh	tim23-1 inh	NALP3 yeast inh	SKKanGAS inh	TIM10 inh	tim10 confirm	tim23-1 confirm
Cc1cccc(OCc2nnc(SCC(=O)N3c4ccccc4CC3C)n2C)c1C (configuration not stated)	-19.7	39.5	54.4*	14.7	28.0	44.4*	-2.0	42.2*
CC(C)=CCc1c(O)ccc(C(=O)Cc2ccccc2)c1O	-8.6	18.5	66.9*	19.9	23.1	40.6*	58.0*	-32.4
CSc1ccccc1NC(=O)COC(=O)Cn1cc(C(F)(F)F)ccc1=O	7.7	8.1	0.2	7.0	.	2.4	.	.
COc1ccc(-c2nnc(Sc3nc4ccccc4o3)c3ccccc23)cc1	15.1	27.3	51.9*	19.2	2.7	41.8*	35.6*	42.3*
Oc1ccc2oc3c(c2c1/C=N/n1cnnc1)CCCC3	7.1	27.2	9.1	25.1	-7.2	9.6	.	.
CC1(c2ccccc2)ON(c2ccccc2C(F)(F)F)C1=O (configuration not stated)	.	-32.8	62.0*	-3.8	.	54.1*	64.6*	-13.0
CC1=CC(C)(C)N(C(=O)CN2C(=O)c3ccccc3C2=O)c2ccc(C)cc21	17.8	39.6	60.3*	25.1	-16.1	43.8*	50.1*	58.9*
CCn1c(C)c(C)c2cc(C(=O)Nc3cccc(Cl)c3)ccc21	-10.7	20.0	52.4*	22.5	7.1	40.6*	51.5*	57.0*
O=C(c1cc(-c2ccccc2Cl)nc2ccccc12)N1CCN(c2ccccc2O)CC1	.	22.9	40.2	17.7	28.0	20.2	.	.
O=S(=O)(c1ccc2c(c1)OCCO2)N1CCCN(S(=O)(=O)c2c(F)cccc2F)CC1	4.9	31.4	46.0	12.8	.	3.0	.	.
Cn1c(CSc2nc3ccc(Br)cc3[nH]2)nc2ccccc21	22.0	29.0	61.1*	23.1	-2.3	40.6*	27.7	57.4*
CCN(CC)CCN1C(=O)/C(=C\c2ccc(Cl)c([N+](=O)[O-])c2)SC1=Nc1ccc(OC)cc1	-15.6	-0.2	66.1*	38.7	13.0	41.2*	35.2*	56.9*
COc1cccc(/C=N/NC(=O)c2c(C)nc3ccc(Cl)cn23)c1O	5.2	25.7	58.8*	6.4	102.5*	48.1*	64.8*	58.3*
CCOC(=O)[C@@H]1[C@H]2COc3cc(OC)ccc3[C@@H]2N2C(=O)N(c3ccc(F)cc3)C(=O)[C@]12C	0.9	33.5	18.6	22.0	-0.5	13.5	.	.
COc1ccccc1NC(=O)CN(Cc1ccco1)C(=O)c1cc2ccccc2o1	.	11.2	22.6	12.4	4.0	18.9	.	.
CCOC(=O)c1cccnc1SCC(=O)NCc1ccccc1	4.4	16.6	-4.9	17.6	-12.9	-11.9	.	.
C[C@@]12C(=O)N(c3ccc(F)cc3)C(=O)N1[C@@H]1c3ccccc3OC[C@@H]1[C@H]2c1ccccc1	-12.0	26.4	34.0	-22.3	4.2	18.9	.	.
COC(=O)c1ccccc1NC(=S)NC(=O)c1ccc(C)cc1	4.2	26.5	59.8*	2.4	-0.5	51.1*	15.4	45.1*
NC(=O)C1(N2CCCCC2)CCN(c2ccc3nnc(-c4ccccc4)n3n2)CC1	16.4	-1.8	-18.3	17.4	-8.2	0.3	.	.
CCOc1ccc(N(CC(=O)NCC2CCCO2)C(=O)CCC(=O)Nc2nccs2)cc1 (configuration not stated)	7.4	21.5	11.7	-3.8	-0.8	-6.8	.	.
CCN(CC)S(=O)(=O)c1cccc(C(=O)NC2CCCCC2)c1	-17.6	16.5	19.4	7.2	1.6	2.5	.	.
O=C(c1ccc([N+](=O)[O-])o1)N1CCc2ccccc2C1	?	38.2	59.0*	20.9	19.1	73.1*	73.2*	35.5
Cc1cc(C(=O)N2CCc3c([nH]c4ccccc34)C2c2cccc(Cl)c2)nn1C (configuration not stated)	-22.0	-5.0	35.3	9.7	28.7	16.8	.	.
Oc1c(C=Nc2ccccc2)sc2ccccc12	22.4	32.9	66.2*	40.3	2.2	40.2*	45.4*	62.1*
CC1CCN(C(=O)Cn2c(=O)c3cccn3c3ccccc32)CC1	16.6	12.7	4.5	13.9	16.5	2.9	.	.
SMILES	PfHsp90 set2	tim10-1 inh	tim23-1 inh	NALP3 yeast inh	SKKanGAS inh	TIM10 inh	tim10 confirm	tim23-1 confirm
CN1/C(=C\C(=O)CSc2cccc[n+]2[O-])C(C)(C)c2ccccc21	11.6	32.1	65.2*	2.2	0.8	41.3*	-5.8	78.1*
CC1CN(c2ccc([N+](=O)[O-])c(NCCOc3ccccc3)c2)CCN1 (configuration not stated)	5.3	20.8	24.4	24.6	0.3	13.6	.	.
Cc1ccc(S(=O)(=O)Nc2cccc3ncccc23)cc1	10.4	-8.3	-2.1	22.5	0.3	-15.4	.	.
Oc1ccc(Cl)cc1Cc1cc(Cl)ccc1O	106.7*	-7.6	73.2*	12.3	18.6	50.3*	63.0*	8.2
Cc1ccc(OCCCC(=O)N(C)CC(=O)Nc2ccccc2Cl)cc1	39.1	7.3	11.5	19.8	-2.8	6.1	.	.
O=C(c1cc(COc2ccc(F)cc2Cl)on1)N1CCCCCC1	-12.8	37.1	48.8	31.3	1.7	-3.6	.	.
N#Cc1ccc(C(=O)N(Cc2ccco2)c2c(N)n(Cc3ccccc3)c(=O)[nH]c2=O)cc1	.	12.7	39.0	9.3	.	9.5	.	.
c1ccc2c(c1)ncn2CCC1CCCCC1	-3.1	33.6	53.4*	22.1	21.7	41.8*	35.2*	18.7
CSc1ccc(/C=C/C(=O)OCC(=O)NCC2CCCO2)cc1 (configuration not stated)	2.5	3.9	-1.0	17.7	.	-8.1	.	.
COc1ccc(Nc2nc(N)nc(CSC(=S)N3CCCCC3)n2)cc1	-4.8	37.1	25.1	-4.8	-6.3	34.9	.	.
CCCOC(=O)Oc1ccc2c(=O)c(Oc3cc(C)cc(C)c3)coc2c1	4.4	37.7	50.8*	19.6	-2.2	46.6*	41.2*	52.8*
O=C(Nc1ccc(-c2cn3ccccc3n2)cc1)c1ccco1	21.9	-17.6	59.5*	44.1	0.0	44.3*	1.1	59.1*
Cc1cc(C)c2c(c1)/C(=N/Nc1ccc(S(N)(=O)=O)cc1[N+](=O)[O-])CCC2	3.8	1.3	-4.7	-1.1	2.1	-28.0	.	.
O=C(Nc1ncccn1)c1cc([N+](=O)[O-])cc([N+](=O)[O-])c1	-6.6	21.9	28.0	12.8	-13.2	-13.9	.	.
O=S(=O)(c1ccc2ccccc2c1)N1CCN(c2ccc(O)cc2)CC1	-15.4	30.5	57.8*	-10.8	.	44.0*	44.0*	48.0*
